# Data: PubChem BioAssay AID624305 (National Center for Advancing Translational Sciences (NCATS), 2012)
# Inconclusive results are not listed. Activity calls are given as the source filed them. Calls come from the whole dose curve; as a rule, active = well fitted activation curve with a large enough effect; inconclusive = small, poorly fitted or top-dose-only effect; inactive = no such curve, though single readings can be large or run the other way.
# Assay: qHTS assay for re-activators of p53 using a Luc reporter: Hit Validation; note: nearly all actives have a fitted effect of over 75% in size; for activation: 0% is about no effect
# Details: p53-responsive luciferase reporter cells, luminescence, H1299 line expressing heat-sensitive Ala138Val p53; series mostly up to 46.1 µM; activation: at the top concentration
# How it was run: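 Hit confirmation with a 1:5 dilution series, at 37 deg C for 24 hrs, in H1299 cells co-expressing temperature-sensitive p53-A138V and p53-responsive luciferase. Nocodazole served as control; luminescence read after 10 min with detection reagent.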
# Potency is the fitted concentration of half-maximal effect.
Structure (SMILES),Potency,activation
Cn1c(=N)n(CC(=O)c2ccc(Cl)c(Cl)c2)c2ccccc21,580 nM (active),–
Cc1nn(-c2ccccc2)c(C)c1/C=N/Nc1nc2ccccc2[nH]1,731 nM (active),–
COc1ccc(/C=N/Nc2nncc3ccccc23)cc1,73.1 nM (active),–
Cc1ccc(NC(=S)NC(=O)C2CCCC2)c(Br)c1,3660 nM (active),–
CCOc1ccc(OCCSc2nc3ccccc3n2CC(=O)O)cc1,–,-1.04% (inactive)
COc1ccccc1NC(CC(=O)c1ccccc1)C(=O)OCC(=O)c1ccc(C)cc1 (stereo not given),206 nM (active),–
COc1ccccc1NC(CC(=O)c1ccccc1)C(=O)OCC(=O)c1ccc(F)cc1 (stereo not given),231 nM (active),–
Cc1cccc(-n2c(C)cc(/C=N\NC(=O)c3cccs3)c2C)c1,1160 nM (active),–
O=C(O)C1C2C=CC(C2)C1C(=O)Nc1ccccc1Br (stereo not given),–,2.08% (inactive)
O=C(Nc1nnc(-c2cccs2)o1)c1cccc(Oc2ccccc2)c1,–,-32.3% (inactive)
CC(=O)c1ccc(N2Cc3ccccc3C2=NC(=O)c2cccs2)cc1,–,41.7% (inactive)
O=C(c1cccc(Br)c1)c1coc2ccc(O)cc12,23100 nM (active),–
O=C(Oc1ccccc1/C=C\C(=O)c1cc2ccccc2o1)c1cccc(F)c1,206 nM (active),–
CCc1ccc2c(CN(CC)Cc3nc4ccccc4c(=O)[nH]3)cc(=O)oc2c1,–,-11.9% [at 9.22 µM] (inactive)
Oc1cccc2c(NC(=S)Nc3ccc(OC(F)F)cc3)cccc12,–,-2.08% (inactive)
CC(=O)c1cccc(NS(=O)(=O)N(C)C)c1,–,-1.04% (inactive)
Cc1cs/c(=N\N=C\c2ccc(O)cc2)n1Cc1ccco1,–,23.4% (inactive)
COc1ccc2c(c1)Cc1sc(NC(C)=O)nc1-2,11600 nM (active),–
Cc1csc(NC(=O)CSc2nnc(-c3cccs3)n2C)n1,–,10.9% (inactive)
CCC(=O)c1ccc(OC(=O)Cc2ccc(OC)cc2)cc1,–,4.69% (inactive)
